Compounds with a hit are over-represented: about 2.4% of the library has one in this group of screens.
CHO-K1 Ca antag = nonselective inhibitor or artifact in parental CHO-K1 cells; ATP-induced calcium, Fluo-8 fluorescence; inhibition, % at 3 µM; 360,000 tested, 0.6% active; AID 602250;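 active = inhibition above a per-plate cutoff, the plate's mean sample inhibition plus 3 SD, cut at about 24% in these data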;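 also: 0% = DMSO plus EC80 ATP and 100% = DMSO alone without ATP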
M1 ag = human M1 muscarinic receptor agonists, primary screen, Fluo-8 calcium fluorescence, CHO-K1 cells, HTS; AID 588814, 2011; CHO-K1 hM1, agonist mode; 0% DMSO, 100% acetylcholine EC100; activation, % at 3 µM; Muscarinic acetylcholine receptor M1 (Homo sapiens), P11229; 360,000 tested, 0.33% active;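 active = activation above the run's mean compound activation plus 3 SD, cut at about 16% in these data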;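 also: peak over basal fluorescence ratio within a 140 s kinetic read after compound addition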
Target sequence (P11229 whole entry, looked up): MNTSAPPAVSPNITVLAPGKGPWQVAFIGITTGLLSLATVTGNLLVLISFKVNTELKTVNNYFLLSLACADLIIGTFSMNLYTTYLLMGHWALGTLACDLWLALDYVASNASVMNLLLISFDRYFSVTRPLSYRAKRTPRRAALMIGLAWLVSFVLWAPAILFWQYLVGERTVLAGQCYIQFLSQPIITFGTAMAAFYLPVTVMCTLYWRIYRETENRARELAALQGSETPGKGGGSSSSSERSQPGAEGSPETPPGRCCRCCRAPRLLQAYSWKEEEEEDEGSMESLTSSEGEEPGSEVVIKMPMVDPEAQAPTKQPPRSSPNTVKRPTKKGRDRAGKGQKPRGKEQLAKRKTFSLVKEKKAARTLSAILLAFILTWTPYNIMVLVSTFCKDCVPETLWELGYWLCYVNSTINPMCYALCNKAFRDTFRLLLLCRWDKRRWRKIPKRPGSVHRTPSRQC
M1 antag = human M1 muscarinic receptor antagonists, primary screen, CHO-K1 cells, Fluo-8 calcium fluorescence, 1536-well | CHO-K1 hM1, ACh EC80 antagonist | inhibition, % at 3 µM | AID 588852, 2011 | 360,000 tested, 1.3% active;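 active = percent inhibition above its own plate's cutoff, namely the mean of that plate's compound wells plus 3 SD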;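 also: peak over basal fluorescence ratio during 140 s after agonist addition; 0% = ACh EC80 plus DMSO and 100% = DMSO alone without agonist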
CHO-K1 Ca ag = counter-screen for M1 agonists: effect in parental CHO-K1 cells | Fluo-8 calcium fluorescence; scaled to maximal ATP response, vehicle zero | AID 602248, 2012 | activation, % at 3 µM | 360,000 tested, 0.48% active; in the data active = activation above about 15%;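 also: untransfected CHO-K1 host cells lacking M1 receptor as counterscreen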
M1 PAM = human M1 muscarinic receptor positive allosteric modulators, primary screen, CHO-K1 cells, Fluo-8 calcium fluorescence, 1536-well | activation, % at 3 µM | 360,000 tested, 0.088% active | CHO-K1 hM1, ACh EC20; 0% = ACh EC20, 100% = maximal ACh | Muscarinic acetylcholine receptor M1 (Homo sapiens), P11229; in the data active = activation above about 19%, passing the limit was not always enough
M1 PAM parental = nonselective calcium activators in parental CHO-K1 cells, primary screen, counter-screen for M1 PAM project, cell-based, Fluo-8 calcium fluorescence, full deck, 1536-well. ATP EC20; 0% at ATP EC20, 100% at ATP max. activation, % at 3 µM. 360,000 tested, 0.02% active. AID 602247, 2012;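 active = activation above the run cutoff, the mean activation of all test compounds plus 3 SD, cut at about 40% in these data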;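 also: peak over basal fluorescence ratio in a 140 s read after ATP addition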
An asterisk follows results filed as active.

SMILES	CHO-K1 Ca antag	M1 ag	M1 antag	CHO-K1 Ca ag	M1 PAM	M1 PAM parental
CCOC(=O)C1CCCN(C(=O)CCCn2nnnc2CN2CCC(C)CC2)C1 (stereo not given)	-12.1	21.6*	-8.5	0.7	0.4	1.6
COCCN(C(=O)c1ccco1)C(C(=O)NC1CCCC1)c1cccs1 (stereo not given)	24.7*	-2.7	-1.9	-0.1	2.6	-6.3
CCOc1ccc(-n2c(-c3ccccc3)c[n+]3c2CCC3)cc1	-12.2	-5.4	38.2*	0.9	-14.9	17.0
CN(C)/C=N/NC(=O)c1ccc(Cl)cc1	-5.8	-6.7	3.8	3.5	-0.3	21.4
Cc1ccc(/C=N/NC(=O)c2ccc3ccccc3c2)s1	24.6*	-3.2	-10.9	-0.2	2.5	-16.3
Cc1ccccc1-c1nc(NC(C)C)nc2ccsc12	-3.2	-8.6	1.7	0.0	-9.9	11.4
O=C(Nc1nnc(SCc2ccccc2F)s1)C1=COCCO1	9.7	-3.6	7.8	17.3*	-7.5	-8.0
CCN(CC)CCNC(=O)c1ccc(NC(=O)c2cn(-c3ccccc3)nc2-c2cccs2)cc1	-3.5	-9.4	61.2*	2.5	-27.8	25.0
Cc1cc(C)n(CC(=O)N2c3ccccc3Sc3ccccc32)n1	10.6	-5.9	37.7*	1.2	-21.7	-5.0
CC1(c2ccc3c(c2)OCCO3)NC(=O)N(CC(=O)Nc2c(F)cccc2F)C1=O (stereo not given)	-10.2	2.8	-5.6	1.2	7.9	-14.0
COc1ccc(/C=C/c2nc(-c3ccccc3)cc(=O)[nH]2)cc1	-0.1	0.0	-7.6	1.1	9.7	6.7
CCCCc1nc(NCCN2CCOCC2)c(C#N)c2c1COC(C)(C)C2	24.8*	2.4	-20.1	-0.1	13.2	-5.7
COc1ccccc1Nc1nc2ccc(C)cc2cc1C#N	24.7*	0.1	2.0	-0.3	-1.7	-5.6
CN(C)CCCN(Cc1ccccc1)C(=S)Nc1ccc(OC(F)F)cc1	-3.3	-8.0	55.0*	1.3	-25.8	7.7
Cc1cnc(CNC(=O)c2ccc3sc([C@H]4C[C@H](O)[C@@H](CO)O4)nc3c2)cn1	1.9	-0.4	-13.3	0.5	9.4	8.1
O=C(Nc1cccnc1)Nc1ccc(F)c(Cl)c1	-6.1	8.6	9.2	15.5*	-13.7	5.8
CCCOC1CCCN(C(=O)c2cc(Cl)c(Cl)cc2C(=O)O)C1 (stereo not given)	-10.1	59.7*	51.7*	-0.1	-18.1	10.0
CN1CCN(c2ncnc3c2ncn3[C@H]2CN(Cc3ccc(F)cc3)C[C@@H](CO)O2)CC1	25.1*	-2.9	22.5	0.1	-8.8	-12.7
COC(=O)C1(c2ccccc2)NC(c2cccs2)C2C(=O)N(C)C(=O)C21 (stereo not given)	-9.3	-1.4	-0.1	0.1	2.9	8.6
Cc1cccc(C(=O)NC(=S)NNC(=O)c2ccc(Cl)cc2)c1	48.1*	93.2*	36.9*	110.1*	-28.8	-16.4
Oc1ccccc1-c1nnc(COc2ccc(Cl)cc2Cl)o1	43.7*	-0.1	-7.2	-1.1	2.6	-13.8
CCn1nc(Cc2cccc3ccccc23)c(C#N)c1N	-6.7	-3.7	4.1	-0.1	4.0	7.4
CC(C)(C)c1ccc(CC(=O)N2CCC2(C)C(=O)Nc2ccc3[nH]ncc3c2)cc1 (stereo not given)	2.5	2.8	10.5	9.7	-12.2	-0.7
Cn1cc2cc([N+](=O)[O-])ccc2n1	-0.4	22.6*	3.9	0.4	1.0	9.6
CC(=O)c1ccc(NC(=O)Nc2ccc(Cl)cc2)cc1	19.0	1.4	28.8	17.0*	-18.3	-0.5
SMILES	CHO-K1 Ca antag	M1 ag	M1 antag	CHO-K1 Ca ag	M1 PAM	M1 PAM parental
CN(Cc1ccc(OC(F)F)cc1)C(=O)c1ccc(S(=O)(=O)N(C)c2ccccc2)cc1	-5.2	-2.6	21.1	4.6	-12.9	-17.9
COc1ccc(COCC(O)CN2CCC(C(N)=O)CC2)cc1OC (stereo not given)	9.9	-5.4	-5.6	18.7*	10.3	16.9
COc1cccc(CC2(CO)CCCN(CC3=Cc4cc(Cl)ccc4OC3)C2)c1 (stereo not given)	-7.9	-13.6	5.8	1.2	-26.2	18.9
O=C1CC(O)(C(F)(F)F)Oc2c1ccc1ccccc21 (stereo not given)	-1.1	6.4	3.0	27.5*	-6.3	2.7
CN(C)c1ccc(-c2cccc3nccn23)cc1	-8.9	-8.1	-8.7	0.8	1.4	15.9
CC1CN(CCCCOc2cccc(Oc3ccccc3)c2)CC(C)O1 (stereo not given)	-15.8	-7.3	28.8*	0.7	-24.1	7.6
COc1ccc(Cl)cc1CC=NNC(=O)c1ccncc1	-6.9	-1.4	-6.8	-0.2	-0.6	-23.9
Cc1ccc(NC(=O)Nc2nnc([C@@H]3C[C@H](O)[C@@H](CO)O3)s2)cc1	-6.0	-1.8	-2.6	-0.3	-1.6	1.2
O=C(c1ccc(S(=O)(=O)Nc2ccccc2)cc1)N1CCCC(C(F)(F)F)C1 (stereo not given)	25.9*	31.5*	5.0	15.4*	7.9	-30.1
COc1ccc(-c2cn(-c3ccc(OC)cc3)c3[n+]2-c2ccccc2CC3)cc1	8.9	-14.9	21.4	1.3	-12.8	13.6
Cc1c(C(=O)OCCN2CCCCC2)oc2ccccc12	-6.1	-4.5	91.8*	0.4	-21.3	18.7
CC(=O)Oc1ccc(C(=O)Cc2ccccn2)c(O)c1	24.2*	-1.8	13.6	-0.6	-2.8	-10.6
CN(C)S(=O)(=O)N1CCC(Oc2cccc(C(=O)NCCC3=CCCCC3)c2)CC1	2.0	3.3	20.1	16.2*	-16.3	-2.8
CCCN1C(=O)/C(=C/c2ccc(OCC(=O)OCC)cc2)NC1=S	-10.5	1.9	-4.3	10.6	3.9	21.1
Cc1cc(C)c(OCC(=O)N2CC=C(c3ccccc3)CC2)c(C)c1	1.5	3.2	-6.2	0.0	15.7	-8.2
CCOC(=O)c1sc(=S)n(-c2ccccc2)c1C	1.1	-7.3	8.1	2.3	-11.0	1.2
CC1(C)C(=O)Nc2ccccc2N1C(=O)COC(=O)c1ccc(Cl)c(S(=O)(=O)NCc2ccccc2)c1	14.9	1.1	30.1*	3.0	-11.9	5.4
Cc1c(CCC(=O)O)c(=O)oc2cc(OCc3ccccc3F)ccc12	-12.9	-3.9	-13.7	3.3	12.9	16.8
CC(C)[C@H](NS(=O)(=O)c1ccc2c(c1)OCCO2)C(=O)OCC(=O)Nc1ccccc1Cl	-7.5	-8.0	-5.9	3.5	7.9	-6.4
CCOC(=O)N1CCC(NC2CCCCCCC2)CC1	-4.5	-6.6	74.2*	2.2	-27.1	1.3
COC(C(=O)Nc1ccc(F)cc1)c1ccccc1 (stereo not given)	15.1	0.8	-6.4	0.0	6.5	-2.0
